Assay [1] deals with Zika virus NS2B-NS3 protease. Nature of the assay: Primary screen GU AMC qHTS for Zika virus inhibitors (AID 1347154). Further: nearly all actives have a fitted effect of over 70% in size. Further: potency means the concentration at half of the fitted maximal effect. The conditions noted are these: Zika NS2B-NS3 unlinked protease, AMC fluorogenic substrate; series mostly up to 54.1 µM. The method, boiled down:
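Unlinked Zika NS2B hydrophilic domain/NS3 protease domain noncovalent complex (25 nM final) in 10 mM Tris-HCl pH 8.0, 0.01% Tween 20, with AMC peptide substrate. Fluorescence (ex 340, em 450 nm) change over 15 min, room temperature; percent inhibition fitted to 4-parameter Hill equation.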

Assay [2] deals with Zika virus NS2B-NS3 protease (linked construct). Nature of the assay: Primary screen NINDS Rhodamine qHTS for Zika virus inhibitors (AID 1347160). Further: nearly all actives have a fitted effect of over 55% in size. The following applies: purified NS2B-NS3 protease, Rhodamine110 substrate fluorescence; series mostly up to 57.1 µM. The method, boiled down: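 Purified NS2B-NS3 protease with the NS2B hydrophilic domain joined by a flexible linker (25 nM) in 10 mM Tris-HCl pH 8.0, 0.01% Tween 20, preincubated 15 min at RT with compound; Rhodamine110 peptide substrate 1.5 µM; fluorescence change over 15 min; 4-parameter Hill fit.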
(In general: Quantitative high-throughput screening tests each substance at several concentrations.)

The subject of assay [3] is Zika virus NS2B-NS3 protease (unlinked complex). Kind of assay: Primary screen GU Rhodamine qHTS for Zika virus inhibitors: Unlinked NS2B-NS3 protease assay (AID 1347159). Further: nearly all actives have a fitted effect of over 60% in size. The following applies: Recombinant ZIKV NS2B-NS3 protease, Rhodamine110 substrate fluorescence; series mostly up to 107 µM. The method, boiled down: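 Noncovalent NS2B hydrophilic domain/NS3 protease complex (25 nM final) in 10 mM Tris-HCl pH 8.0, 0.01% Tween 20, preincubated 15 min with compounds (up to 114 microM), then 1.5 microM Rhodamine110 substrate. Fluorescence change over 15 min fitted to 4-parameter Hill.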

Assay [4] can be described thus: qHTS to identify inhibitors of the type 1 interferon - major histocompatibility complex class I in skeletal muscle: primary screen against the NCATS Mechanism Interrogation Plate v5.0 (MIPE) Libary (AID 1347411). Further: nearly all actives have a fitted effect of over 65% in size. The conditions noted are these: iHSKM cells + IFN-b, HiBiT-tagged MHC-I luminescence, 24 h; series mostly up to 45.8 µM. The method, boiled down:
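Cells were genome-edited human myoblasts carrying a HiBit tag on endogenous HLA-B. They were treated with IFN-beta (4.0 ng/ml) and titrated compounds (top 46 uM) for 24 hrs before lytic HiBiT detection.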

Assay [5] has as its target Protein phosphatase 1D (Homo sapiens) (UniProt O15297). Kind of assay: RapidFire Mass Spectrometry qHTS Assay for Modulators of WT P53-Induced Phosphatase 1 (WIP1) (AID 1347424).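 Further: amount of dephosphorylated VEPPL-S-QETFS peptide product formed by WIP1.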 The conditions noted are these: WIP1 dephosphorylation of phosphopeptide, RapidFire MS; series mostly up to 63 µM. The method, boiled down: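 WIP1 (10 nM final) was preincubated 1 h at room temperature with compounds in Tris-HCl pH 7.5, 30 mM MgCl2, TCEP, EGTA, BSA; 2 uM VEPPL-pS-QETFS phosphopeptide was added for 5 min, quenched with formic acid, and dephosphorylated product quantified by RapidFire MS.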

The target in assay [6] is Lysine-specific demethylase 5B (Homo sapiens) (UniProt Q9UGL1). Kind of assay: Optimization screen for KDM5B Histone Demethylases FDH coupled qHTS against the LOPAC library (AID 1347166). The following applies: KDM5B demethylation, FDH-coupled NADH fluorescence (FDH is formaldehyde dehydrogenase); series mostly up to 57.5 µM. The method, boiled down: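 KDM5BDeltaAP (200nM final) preincubated 10 min with compound, then 12.5uM H3K4Me3, 25uM a-ketoglutarate, ascorbate, Fe(II), NAD+ and FDH added; 50mM HEPES pH 7.5, 0.01% Tween-20. NADH fluorescence (340/450 nm) change over 30 min, room temperature.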
Lysine-specific demethylase 5B (Homo sapiens), sequence (Q9UGL1 whole entry, looked up): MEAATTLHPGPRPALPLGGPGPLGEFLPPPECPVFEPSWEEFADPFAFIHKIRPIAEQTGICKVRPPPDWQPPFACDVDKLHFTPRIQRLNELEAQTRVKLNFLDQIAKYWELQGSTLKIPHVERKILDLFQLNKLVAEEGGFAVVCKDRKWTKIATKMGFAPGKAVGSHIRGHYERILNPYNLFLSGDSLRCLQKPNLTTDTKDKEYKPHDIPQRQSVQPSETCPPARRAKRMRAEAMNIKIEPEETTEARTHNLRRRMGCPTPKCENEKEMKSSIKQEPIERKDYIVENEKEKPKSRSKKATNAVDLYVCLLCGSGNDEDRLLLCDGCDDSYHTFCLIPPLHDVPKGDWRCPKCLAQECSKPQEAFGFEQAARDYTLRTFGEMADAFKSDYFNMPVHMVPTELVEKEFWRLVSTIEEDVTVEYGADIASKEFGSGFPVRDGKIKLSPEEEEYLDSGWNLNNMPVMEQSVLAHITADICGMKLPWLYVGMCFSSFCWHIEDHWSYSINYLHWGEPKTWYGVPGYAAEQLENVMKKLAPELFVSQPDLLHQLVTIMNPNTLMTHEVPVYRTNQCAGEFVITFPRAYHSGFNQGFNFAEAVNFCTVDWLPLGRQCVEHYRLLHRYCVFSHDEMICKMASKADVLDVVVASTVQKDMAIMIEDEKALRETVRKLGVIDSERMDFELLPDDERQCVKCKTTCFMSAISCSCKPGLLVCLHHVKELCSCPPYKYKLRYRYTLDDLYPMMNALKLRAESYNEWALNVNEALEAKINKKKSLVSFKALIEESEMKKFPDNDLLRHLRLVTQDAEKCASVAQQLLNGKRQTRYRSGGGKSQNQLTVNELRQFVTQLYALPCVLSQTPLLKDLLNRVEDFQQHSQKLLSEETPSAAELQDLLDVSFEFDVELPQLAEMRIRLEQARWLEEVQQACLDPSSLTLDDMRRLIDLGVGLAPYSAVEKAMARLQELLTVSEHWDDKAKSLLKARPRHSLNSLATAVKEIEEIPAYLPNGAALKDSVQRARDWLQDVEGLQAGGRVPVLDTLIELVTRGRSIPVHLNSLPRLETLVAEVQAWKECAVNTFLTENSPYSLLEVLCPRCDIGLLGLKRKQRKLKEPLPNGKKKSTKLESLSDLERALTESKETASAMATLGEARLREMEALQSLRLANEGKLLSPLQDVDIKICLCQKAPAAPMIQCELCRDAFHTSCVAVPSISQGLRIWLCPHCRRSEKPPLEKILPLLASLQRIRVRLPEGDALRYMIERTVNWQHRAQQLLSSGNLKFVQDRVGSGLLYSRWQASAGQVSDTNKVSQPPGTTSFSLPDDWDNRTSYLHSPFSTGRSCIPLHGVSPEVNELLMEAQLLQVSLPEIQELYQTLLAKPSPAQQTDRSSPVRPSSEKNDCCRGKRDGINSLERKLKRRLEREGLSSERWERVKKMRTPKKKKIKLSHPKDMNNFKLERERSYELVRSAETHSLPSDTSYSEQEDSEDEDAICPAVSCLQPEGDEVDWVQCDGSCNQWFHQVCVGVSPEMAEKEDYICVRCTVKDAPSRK

A short description of assay [7]: qHTS to identify inhibitors of the type 1 interferon - major histocompatibility complex class I in skeletal muscle: primary screen against the NCATS LOPAC collection (AID 1347405).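 Further: lytic HiBiT luminescence reporting HLA-B protein level.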 The conditions noted are these: iHSKM muscle cells, IFN-b-induced MHC-I HiBiT luminescence, 24 h; series mostly up to 45.9 µM. The method, boiled down:
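Cells: C25cl48 human myoblasts, HiBiT-tagged HLA-B*08:01, stimulated with IFN-beta 4.0 ng/ml. Compounds are titrated 1:4.3 over 7 points from 46 uM final and incubated 24 hrs; endogenous MHC class I is quantified by HiBiT lytic luminescence.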

Assay [8] in a line: qHTS to identify inhibitors of the type 1 interferon - major histocompatibility complex class I in skeletal muscle: primary screen against the NCATS Pharmaceutical Collection (AID 1347407).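 Further: luminescence of HiBiT knocked into endogenous HLA-B as interferon-induced MHC class I level.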 The following applies: human skeletal muscle cells, IFN-b-induced MHC-I HiBiT luminescence, 24 h; series mostly up to 45.9 µM. The method, boiled down:
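A qHTS format is used: 8-point, 1:5 compound series with 46 uM top final concentration, applied alongside 4 ng/ml IFN-beta to HLA-B*08:01-HiBiT knock-in myoblasts. Luminescence is measured after 24 h treatment.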

Assay [9] is described as follows: qHTS for inhibitors of adenylyl cyclases using a fission yeast platform: a pilot screen against the NCATS LOPAC library (AID 1347410). The following applies: S. pombe CHP2027, fbp1-GFP fluorescence, 18 h, yeast expressing mammalian AC9 and human GNAS; series mostly up to 57.5 µM. The method, boiled down:
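Inhibition of GNAS-stimulated AC9 activity in S. pombe was inferred from derepression of a PKA-repressed fbp1-GFP reporter, measured as cytometric fluorescence after 18 h at 30C with compounds at up to 57 µM.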

The nature of assay [10]: Validation qHTS assay for inhibitors of Activation Induced Cytidine Deaminase (AID): UDG Counterscreen signal (AID 1347427). The following applies: biochemical UDG counterscreen, fluorescence signal; series mostly up to 115 µM. The method, boiled down: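 Counterscreen read of UDG activity (2 U/mL, 4/3x) in the FRET deamination format with AID (1 uM, 4/3x), DJC20/DJC23 substrates (250 nM, 4x), 4 h at room temperature. NaOH stop, fluorescence at 560 ex/665 em.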

Assay [11] concerns the target Protein phosphatase 1D (Homo sapiens) (UniProt O15297). Kind of assay: Rhodamine-PBP qHTS Assay for Modulators of WT P53-Induced Phosphatase 1 (WIP1) (AID 1347425). The conditions noted are these: recombinant WIP1, Rhodamine-PBP phosphate fluorescence, real-time; series mostly up to 57.5 µM. The method, boiled down: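 WIP1 (5 nM final) was preincubated with compound for 1 hour at room temperature. It then dephosphorylated 10 uM VEPPL-pS-QETFS peptide in Tris-HCl pH 7.5 with 30 mM MgCl2. Released Pi was detected by 10 uM Rh-PBP fluorescence (ex 525/em 598 nm) read at 1-min intervals for 11 min, as delta f1 - f0.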

Results filed as inconclusive are left out. Activity calls are given as the source filed them. The call rests on the fitted dose curve; in most records, active means well fitted curve in the direction sought with a large enough effect; inconclusive means small, poorly fitted or top-dose-only effect, or another doubt; inactive means no such curve, though single readings can be large; an effect the other way counts as inactive or inconclusive.

Protein phosphatase 1D (Homo sapiens), sequence (O15297 whole entry, looked up): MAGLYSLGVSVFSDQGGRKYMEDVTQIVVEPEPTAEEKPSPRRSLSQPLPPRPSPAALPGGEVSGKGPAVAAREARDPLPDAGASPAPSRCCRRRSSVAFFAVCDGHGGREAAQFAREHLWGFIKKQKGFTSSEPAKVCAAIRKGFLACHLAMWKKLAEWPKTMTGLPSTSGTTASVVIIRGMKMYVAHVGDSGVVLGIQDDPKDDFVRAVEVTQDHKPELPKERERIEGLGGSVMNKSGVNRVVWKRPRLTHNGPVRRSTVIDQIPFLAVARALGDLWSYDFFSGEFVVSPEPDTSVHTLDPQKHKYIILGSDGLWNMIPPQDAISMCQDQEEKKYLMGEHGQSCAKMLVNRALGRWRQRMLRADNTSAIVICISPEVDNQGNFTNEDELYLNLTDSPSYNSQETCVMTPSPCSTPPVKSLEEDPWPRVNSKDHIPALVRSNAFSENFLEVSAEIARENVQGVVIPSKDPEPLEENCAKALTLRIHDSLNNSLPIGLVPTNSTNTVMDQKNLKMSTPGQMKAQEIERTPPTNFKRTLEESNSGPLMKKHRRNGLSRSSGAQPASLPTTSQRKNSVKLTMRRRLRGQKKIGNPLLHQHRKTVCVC

Take `COc1cc(F)c(F)c(Nc2ccc(I)cc2F)c1NS(=O)(=O)C1(C[C@H](O)CO)CC1`: the Potency result in assay [1] and in assay [2] was “inactive” in each case.
With `Cn1cnc2c(F)c(Nc3ccc(Br)cc3Cl)c(C(=O)NOCCO)cc21`, the Potency result in assay [1], in [3], in assay [2], in assay [4] and in assay [5] was “inactive” in each case.
As for `c1ccc([C@H]2CN3CCSC3=N2)cc1`, the Potency result in assay [1], in [7], in [4] and in assay [5] was “inactive” each time. Besides, the call in assay [6], in assay [8], in [9] and in assay [10] was inactive.
`C[C@]12CCC(=O)C=C1CC[C@@H]1[C@@H]2[C@@H](O)C[C@@]2(C)[C@H]1CC[C@]2(O)C(=O)CO`: the Potency entry in [1], in assay [7], in assay [4] and in assay [5] was “inactive” throughout. Also, the compound was classed as inactive in [6], in [8], in [9] and in [11].
Regarding `NS(=O)(=O)c1cc2c(cc1Cl)NC=NS2(=O)=O`, the Potency entry in assay [1], in assay [7], in assay [4] and in assay [5] was “inactive” in each case. For the same compound, the result in assay [6], in assay [8], in assay [9], in assay [11] and in [10] was inactive.
With `Cc1n[nH]c(C)c1Cc1sc2c(c1C(=O)N1C[C@H](O)CO1)c(=O)n(C)c(=O)n2CC(C)C`, the Potency result in assay [1], in assay [2] and in [4] was “inactive” in each case.
Consider `CC(C[N+](C)(C)C)OC(N)=O` (stereo not given), for which the Potency result in [1], in assay [7], in [4] and in assay [5] was “inactive” each time. Also, the call in assay [6], in assay [8], in [9] and in assay [10] was inactive.
`Cc1ccc(N(CC2=NCCN2)c2cccc(O)c2)cc1`: the Potency entry in assay [1], in [7], in assay [4] and in [5] was “inactive” in each case. For the same compound, the call in assay [6], in [8], in assay [9] and in assay [10] was inactive.
Take `O=NN(CCCl)C(=O)NCCCl`: the Potency result in assay [1], in assay [7], in assay [4] and in assay [5] was “inactive” each time. Besides, the compound was called inactive in assay [6], in [8], in assay [9] and in [10].
With `N[C@@H]1CONC1=O`, the Potency result in assay [1], in [7], in assay [4] and in assay [5] was “inactive” in each case. Further, the outcome in [6], in [8], in assay [9], in assay [11] and in assay [10] was inactive.
`C#Cc1cccc(Nc2ncnc3cc(OCCOC)c(OCCOC)cc23)c1`: the Potency result in assay [1], in [3], in assay [2] and in assay [5] was “inactive” throughout.
On to `CCCC(CCC)C(=O)O`, for which the Potency entry in assay [1], in [7], in [4] and in assay [5] was “inactive” throughout. Further, the call in assay [6], in assay [8], in assay [9] and in [10] was inactive.
With `Cc1cn[nH]c1`, the Potency result in [1], in assay [7], in assay [4] and in assay [5] was “inactive” each time. The compound was called inactive in assay [6], in assay [8], in assay [9] and in assay [10].
Turning to `Clc1ccc(Nc2nnc(Cc3ccncc3)c3ccccc23)cc1`, the Potency entry in assay [1], in [2], in assay [4] and in assay [5] was “inactive” throughout. In addition, the result in [11] was inactive.
As for `Nc1ccc(S(=O)(=O)Nc2ccnn2-c2ccccc2)cc1`, the Potency entry in assay [1], in assay [7] and in assay [5] was “inactive” each time. Further, the compound was called inactive in assay [6], in [8], in assay [9] and in assay [10].
As for `O=C(O)COCCN1CCN(C(c2ccccc2)c2ccc(Cl)cc2)CC1` (stereo not given), the Potency entry in assay [1], in assay [7] and in assay [5] was “inactive” each time. The call in assay [6], in assay [8], in assay [9], in assay [11] and in assay [10] was inactive.
On to `O=C1CCC(N2C(=O)c3ccccc3C2=O)C(=O)N1` (stereo not given), for which the Potency entry in assay [1], in assay [7], in [4] and in assay [5] was “inactive” each time. Further, the compound was called inactive in [6], in assay [8], in assay [9] and in [10].
Consider `Cc1ccnc(NS(=O)(=O)c2ccc(NC(=O)Nc3ccc(S(=O)(=O)Nc4nccc(C)n4)cc3)cc2)n1`, for which, in [1], the Potency is 24.1 µM (active). Besides, the Potency result in assay [3] and in [4] was “inactive” each time.
On to `Cc1cc([C@@H](C)Nc2ccccc2C(=O)O)c2nc(N3CCOCC3)cc(=O)n2c1`, for which the Potency entry in assay [1] and in assay [4] was “inactive” throughout.
With `Cc1c(C)c2c(c(C)c1O)CCC(C)(COc1ccc(CC3SC(=O)NC3=O)cc1)O2` (stereo not given), the Potency entry in [1] and in assay [4] was “inactive” each time. Besides, in [8], the outcome was inactive.
In the case of `NCCc1ccc(O)c(O)c1`, the Potency result in assay [1], in assay [7], in [4] and in [5] was “inactive” each time. Further, the outcome in assay [8], in assay [9], in [11] and in [10] was inactive.
Turning to `NC(=O)C1CCCc2c1[nH]c1ccc(Cl)cc21` (stereo not given), the Potency result in [1] and in assay [4] was “inactive” throughout.
Turning to `CNC(=O)c1ccc(N2C(=S)N(c3ccc(C#N)c(C(F)(F)F)c3)C(=O)C2(C)C)cc1F`, the Potency result in assay [1] and in [4] was “inactive” each time.
Consider `COc1ccc(CC2=NN3C([C@@H](CCc4ccccc4)[C@@H](C)O)=NC(C)C3C(=O)N2)cc1OC` (stereo not given in full), for which the Potency entry in assay [1] and in [4] was “inactive” in each case.
Take `C1COC(NC(C2CC2)C2CC2)=N1`: the Potency entry in assay [1], in [7], in assay [4] and in assay [5] was “inactive” each time. For the same compound, the result in [6], in assay [9] and in [10] was inactive.
Consider `CCOC(=O)N1CCC(=C2c3ccc(Cl)cc3CCc3cccnc32)CC1`, for which the Potency entry in assay [1], in assay [7] and in [5] was “inactive” each time. The compound was called inactive in assay [6], in [9] and in [10].
Regarding `O=C(Nc1nc2ccccc2n1CCN1CCOCC1)c1cccc([N+](=O)[O-])c1`, the Potency result in assay [1] and in assay [4] was “inactive” throughout. The compound was called inactive in [6], in [9] and in assay [10].
With `COc1ccc2nc(S(=O)Cc3ncc(C)c(OC)c3C)[nH]c2c1` (stereo not given), the Potency entry in assay [1], in assay [4] and in [5] was “inactive” each time. The compound was called inactive in assay [8] and in assay [11].
Turning to `NC(=O)c1ccc(I)c([N+](=O)[O-])c1`, the Potency result in assay [1] and in [4] was “inactive” each time.
As to `C[C@]1(c2nc3c(C(N)=O)cccc3[nH]2)CCCN1`, the Potency entry in assay [1] and in [4] was “inactive” each time.

The values are drawn from PubChem BioAssay (NCATS).
